AMA1-RON2 inh: inhibitors of Plasmodium falciparum AMA1-RON2 interaction | AlphaScreen AMA1-biotinylated RON2 peptide binding | Potency, µM (highest dose often 58.2 µM), without a hit: at the highest dose activity change, negative = inhibition, actives largely listed as inhibitors | 0.2% of 360,000 active | AID 720542;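 note: 0% = vehicle wells and -100% = peptide control; nearly all actives have a fitted effect of over 45% in size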
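AMA1 (3D7) with his tag at 25 nM final met compounds first, then biotinylated RON2 peptide at 25 nM; detection used donor plus acceptor beads, 10 µg/mL apiece, read by AlphaScreen after 30 min at room temperature.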
Pf growth 96h: inhibits malaria parasite growth, 96 h; P. falciparum luciferase reporter growth, 96 h; Potency, µM (titrated, usually from 28.7 µM), for inactives: at the top dose activity change, negative = inhibition, most hits filed as inhibitors; 6.9% of 320,000 active; AID 504834; note: % is set by controls: 0 for no effect and ±100 for the full control effect
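Infected RBCs, 2% Hct / 0.05% parasitemia final; luciferase-reporter P. falciparum; cpd 96 h, 37 C, 5% CO2; luciferase detection reagent; luminescence.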
NS1 inh: blocks influenza NS1 protein function | Potency, µM (titrated, usually from 46.1 µM), for inactives: at the highest dose activity, positive = more growth | 0.4% of 270,000 active; calls by dose curve; note: actives are rising curves; nearly all actives have a fitted effect of over 50% in size
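A cell-based growth assay was used: compounds that relieve NS1-induced slow growth of budding yeast raise OD600. Assay medium was yeast nitrogen base with ammonium sulphate and -URA supplement, pH 6.0, with 2% galactose.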
Pf growth 48h: inhibits P. falciparum growth in the first generation, 48 h; 5.9% of 310,000 active; P. falciparum luciferase growth in erythrocytes, 48 h; Potency, µM (doses to about 28.7 µM), for inactives: at the top dose activity change, negative = inhibition, actives largely listed as inhibitors; AID 504832; note: % is set by controls: 0 for no effect and ±100 for the full control effect
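Luciferase-expressing parasites in RBCs, 2% Hct / 0.1% parasitemia final; RPMI 1640 + 0.5% Albumax; 37 C, 5% CO2, one generation; luminescence read-out, lower signal = inhibition.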
Sm TGR block: inhibitors of Schistosoma mansoni thioredoxin glutathione reductase; Q962Y6; purified TGR, DTNB reduction, TNB absorbance 405 nm; Potency, µM (highest dose often 114 µM), without a hit: at the highest dose activity change, negative = inhibition, most hits filed as inhibitors; 3% of 360,000 active; note: % is set by controls: 0 for no effect and ±100 for the full control effect; nearly all actives have a fitted effect of over 60% in size
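Kinetic colorimetric format: TGR-catalysed, NADPH-driven DTNB reduction monitored via TNB absorbance. Enzyme dispensed at 20 nM; compound exposure 15 min at room temperature before reaction start.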
* = called active by the depositor; ? = inconclusive; / = no result shown; [ ] = remark or other dose. Compounds with a hit are over-represented: about 11% of the library has one in this group of screens. Unless noted, calls come from the whole dose curve; as a rule, active = well fitted curve in the direction sought with a large enough effect; inconclusive = small, poorly fitted or top-dose-only effect, or another doubt; inactive = no such curve, though single readings can be large; an effect the other way counts as inactive or inconclusive. Potency is the fitted concentration of half-maximal effect.

SMILES	AMA1-RON2 inh	Pf growth 96h	NS1 inh	Pf growth 48h	Sm TGR block
O=S(=O)(NCc1c(Cl)cccc1Oc1ccccc1)c1ccc(F)cc1	3%	?	-35%	9.3µM*	13%
COc1ccc(NC(=O)Cn2c(=O)oc3cc(S(=O)(=O)N4CCCC4)ccc32)c(OC)c1	0%	6.6µM*	-9%	3%	-17%
Cc1cc(C)c2ccc(C)[n+]([O-])c2c1O	45%	/	-55%	18%	13µM*
C#CCOCCOCCOCCNc1nc(N2CCN(C(=O)[C@H](CCCCN)n3cc([C@@H](N)C(C)CC)nn3)CC2)nc(N2CCN(C(=O)[C@H](Cc3cc4ccccc4[nH]3)n3cc([C@@H](N)C(C)CC)nn3)CC2)n1 (stereo partly specified)	0%	/	/	/	/
CCCCNC(=S)N/N=C/c1ccc(C)s1	22%	1.7µM*	-12%	/	-5%
CCn1nnc(-c2ccc(N)cc2)n1	-16%	7%	3%	29%	/
C/C(=N\NC(=O)c1cccnc1)c1cccc([N+](=O)[O-])c1	22%	?	/	8%	7%
CCOc1ccc(NC(=O)NC23CC4CC(CC(C4)C2)C3)cc1	?	9%	-31%	-17%	-4%
C/C(=N\NC(=O)c1nnn(-c2nonc2N)c1-c1ccc2c(c1)OCO2)c1ccccc1	12%	15µM*	20%	?	-5%
COc1ccc(S(=O)(=O)c2cnc3ccc(Cl)cc3c2N2CCCCC2C)cc1 (stereo unspecified)	/	/	/	/	-1%
COc1cccc(C(=O)N/N=C(/c2ccccc2)c2ccccn2)c1	96%	?	-14%	9.3µM*	1%
O=C1N=c2ccccc2=C1c1sc(=S)n(NC(=O)c2cccc(O)c2)c1O	13%	1.9µM*	/	-1%	-24%
O=C(O)c1ccccc1C(=O)N1CCN(C(=O)c2ccccc2Cl)CC1	3%	?	/	-11%	89µM*
C=C1C(=O)O[C@@H]2C[C@@H](C)[C@@H]3C=CC(=O)[C@@]3(C)[C@@H](O)[C@H]12	10%	1µM*	?	0.83µM*	25µM*
CCCOP(=O)(OCCC)c1nc(-c2ccccc2)oc1NCc1ccccc1	-13%	3.7µM*	-20%	5.9µM*	-2%
CCOC(=O)c1c(CN2CCCCC2)n(C)c2ccc(OC)c(S(=O)(=O)c3ccccc3)c12	10%	7.4µM*	-15%	10µM*	-15%
Cc1ccc(C(=O)Nn2c(O)c(C=C3N=c4ccccc4=N3)sc2=S)cc1	23%	?	5%	36%	1%
CN(Cc1ccccc1)CC(O)COc1ccc(CNCCCOc2cccnc2)cc1 (stereo unspecified)	17%	?	8%	2.1µM*	-31%
C=CCOC(=O)c1[nH]c2c(c1C)C(=O)CC(c1cc(OC)c(OC)c(OC)c1)C2 (stereo unspecified)	-6%	12µM*	-2%	9.3µM*	-15%
NNC(=O)C1C(O)CCC2CN3CCc4c([nH]c5ccccc45)C3CC21 (stereo unspecified)	39%	/	/	/	/
CNS(=O)(=O)c1cccc(C(=O)OCc2cc(C(C)=O)ccc2OC)c1	7%	14%	5%	56%	2.8µM*
CC(C)(C)OC(=O)N1CCC(c2c(C(=O)NCCN3CCOCC3)cnn2-c2ccc(F)cc2)CC1	/	/	/	/	0%
CC(C)N1CCN(CCCc2ccccc2)CC1CCO (stereo unspecified)	13%	13µM*	0%	-8%	7%
COCCOC(=O)c1[nH]c2c(c1C)C(=O)CC(c1ccc(N(C)C)cc1)C2 (stereo unspecified)	-22%	?	-4%	12µM*	-17%
O=C(O)c1ccccc1C(=O)N1CCN(c2ccccc2)CC1	-2%	?	3%	29%	35µM*
SMILES	AMA1-RON2 inh	Pf growth 96h	NS1 inh	Pf growth 48h	Sm TGR block
c1ccc(CN2CCC3CC2c2ccc(N4CCOCC4)cc23)cc1 (stereo unspecified)	4%	/	/	/	/
COCCOC(=O)c1[nH]c2c(c1C)C(=O)CC(c1cc(OC)c(OC)c(OC)c1)C2 (stereo unspecified)	9%	9.3µM*	-6%	5.2µM*	-1%
COc1ccc(C(=O)Oc2c(CN3CCOCC3)cc(Cl)c3cccnc23)cc1OC	32%	/	-36%	/	/
CC(C)c1ccc(NC2CCCN(C(=O)CCc3cnn(C)c3)C2)cc1 (stereo unspecified)	2%	7.4µM*	0%	1%	-17%
Cc1ccc(-n2ncc3c2CC(C)(C)CC3NC(=O)c2ccncc2)cc1 (stereo unspecified)	2%	?	-38%	-28%	-8%
COc1cc(OC)cc(C(=O)NC(=S)NNC(=O)[C@H]2C[C@@H]2c2ccccc2)c1	19%	-17%	-36%	?	?
CCn1c(SCC(=O)N2CCN(c3ccccc3)CC2)nnc1-c1c[nH]c2ccccc12	-3%	?	5%	?	-1%
Fc1ccc2c(c1)C1C=CCC1C(c1cc3c(cc1Br)OCO3)N2 (stereo unspecified)	-19%	4%	3%	5.2µM*	18%
O=C(c1ccc2nc[nH]c2c1)N1CCN(c2cccc(Cl)c2)CC1	-9%	5.9µM*	-24%	13µM*	-1%
COc1cc(NC(=O)C2CCN(S(=O)(=O)c3ccc4c(c3)oc(=O)n4C)CC2)cc(OC)c1	/	/	/	/	-1%
O=C(NC(=S)Nc1cccnc1)c1ccccc1	-2%	14%	-4%	65%	22µM*
Cc1sc2ncn(CC(=O)Nc3ccc(F)cc3Cl)c(=O)c2c1S(=O)(=O)N1CCN(c2ncccn2)CC1	/	/	/	/	11%
C=CC(=O)Nc1sc2c(c1C(N)=O)CCCC2	-2%	40%	/	?	40µM*
CNS(=O)(=O)c1cccc(C(=O)OCCCOC(=O)c2cccc(S(=O)(=O)NC)c2)c1	-5%	?	-6%	8%	4%
O=C(Oc1cccc(C(=S)N2CCOCC2)c1)c1ccc([N+](=O)[O-])cc1	-14%	-26%	-10%	24%	-2%
O=C(NCCN1CCOCC1)C(=O)c1c[nH]c2ccccc12	0%	?	18%	15%	9%
CCOC(=O)c1[nH]c2c(c1-c1ccc(OC)cc1)C(=O)CC(c1ccc(OC)c(OC)c1)C2 (stereo unspecified)	0%	8.3µM*	-12%	?	-20%
O=[N+]([O-])c1cccc(/C=C/c2nc3ccc([N+](=O)[O-])cc3[nH]2)c1	-26%	2.3µM*	11%	2.9µM*	2%
O=C(NC1CCCCC1)c1ccc(Cn2cc(Br)cn2)o1	-9%	-3%	-45%	/	45µM*
Cc1cccc(Oc2cc(NC(=O)Cn3cnc([N+](=O)[O-])n3)cc([N+](=O)[O-])c2)c1	-7%[2.32 µM]	117%	-9%	?	3%
Cc1nc(C(=O)N2CCc3c([nH]c4ccccc34)C2c2cc(F)ccc2F)cs1 (stereo unspecified)	-12%	28%	-9%	10µM*	6%
O=C(NNC(=S)NC(=O)c1ccccc1)c1cccnc1	91%	?	-17%	?	-17%
CCc1ccc(NC(=S)NC2CC3CCC(C2)N3Cc2ccco2)cc1 (stereo unspecified)	-6%	0%	3%	?	-19%
COc1ccc(C(=O)Nc2nc3nc(C)c(Cc4ccccc4)c(=O)n3[nH]2)cc1OC	/	/	/	/	4%
Cc1cc(=O)oc2cc(OCC(=O)Nc3ccc4[nH]c(=O)[nH]c4c3)ccc12	-25%	41%	/	31%	-15%
SMILES	AMA1-RON2 inh	Pf growth 96h	NS1 inh	Pf growth 48h	Sm TGR block
CCOc1ccccc1C1C2=C(COC2=O)Nc2cc3c(cc21)OCO3 (stereo unspecified)	-16%	10µM*	2%	?	0%
CCc1cc(C(=O)N2CCc3c([nH]c4ccccc34)C2c2ccc(OC)cc2F)no1 (stereo unspecified)	-26%	?	9%	52%	-2%
COCCNC(=O)c1[nH]c2cc(C)ccc2c1Sc1ccc(Cl)cc1	/	/	/	/	2%
Cc1ccc(C(=O)COC(=O)CCC(=O)Nc2ccc(Oc3cc(C)ccc3C(C)C)cc2)cc1	/	/	/	/	3%
CCOC(=O)N1CCN(S(=O)(=O)c2ccc(F)c(C(=O)Nc3cc(C)cc(C)c3)c2)CC1	-2%	?	-34%	8.3µM*	-2%
N#CCC(=O)N1CCN(Cc2ccc3c(c2)OCO3)CC1	11%	/	/	/	/

Compound activity (PubChem)
